This is a sample that favours compounds with a hit; in the whole collection about 5.9% have one here.
KB-V1 MDR tox = kills drug-selected multidrug resistant KB-V1 cells | KB-V1 MDR cells viability, CellTiter-Glo, 72 h | Potency, µM (doses to about 46.1 µM), actives largely listed as cytotoxic | actives 3.4% (n = 400,000) | AID 1347076; note: % is set by controls: 0 for no effect and ±100 for the full control effect; nearly all actives have a fitted effect of over 60% in size
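Following 72 h at 37 degrees C with compound, KB-V1 cell viability was read by CellTiter-Glo luminescence, medium being phenol-red-free DMEM plus 10% FBS; concentration-response parameters came from normalized, curve-fitted qHTS data.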
ATXN2 expr inh = inhibitors of ATXN2 expression; HEK-293 ATXN2-luciferase reporter, luminescence, 24 h; Potency, µM (series often up to 57 µM), without a hit: at the highest dose activity change, negative = inhibition, actives largely listed as inhibitors; actives 0.72% (n = 360,000); AID 1745845; note: % is set by controls: 0 for no effect and ±100 for the full control effect; nearly all actives have a fitted effect of over 55% in size
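qHTS (up to 57 uM final) was run with 24 h compound exposure of reporter cells at 37 °C. Each well was multiplexed: SteadyGlo luminescence measured ATXN2-luciferase expression after a fluorogenic Gly-Phe-AFC viability readout (25 uM final).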
TGFb inhibitor = blocks TGF-b signaling; HepG2 CAGA-GFP TGF-b/SMAD3 reporter, GFP fluorescence, 18 h; TGF-beta stimulated, 500 pg/mL final; Potency, µM (highest dose often 46.1 µM), for the others: top-dose activity, negative = inhibition, most hits filed as inhibitors; actives 1.2% (n = 410,000); note: % is set by controls: 0 for no effect and ±100 for the full control effect; nearly all actives have a fitted effect of over 65% in size
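HEPG2 CAGA-GFP reporter cells (1000/well, DMEM with 1% FBS) received compounds, then recombinant TGF-beta at 500 pg/mL final for 18 hours at 37 degrees C. Per-cell GFP summed per well was normalised to unstimulated and stimulated DMSO controls before curve fitting.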
KB-3-1 tox = KB-3-1 parental cell cytotoxicity. KB-3-1 viability, CellTiter-Glo ATP luminescence, 72 h. Potency, µM (series often up to 46.1 µM), usual class: cytotoxic. actives 1.4% (n = 400,000); note: % is set by controls: 0 for no effect and ±100 for the full control effect; nearly all actives have a fitted effect of over 60% in size
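72 h, 37 °C compound treatment of KB-3-1 parental cells; CellTiter-Glo added, 10 min, luminescence read. Data corrected against DMSO-only plates and normalized before curve fitting.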
ATXN viability = cell viability loss in ATXN counter-screen; Potency, µM (top dose mostly 56.7 µM), actives largely listed as cytotoxic; S2 cells (HEK-293 line with an ATXN2-luciferase reporter) viability, CellTiter-Fluor protease fluorescence, 24 h; AID 651635; actives 0.49% (n = 400,000); note: nearly all actives have a fitted effect of over 40% in size
HepG2 tox = kills HepG2 cells in TGF-b inhibitor counter-screen | HepG2 CAGA-GFP viability, ATP luminescence, 18 h | Potency, µM (highest dose often 46.1 µM), for the others: at the highest dose activity change, negative = cytotoxicity, hits mostly cytotoxic | actives 0.76% (n = 410,000) | AID 588856
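CellTiter-Glo luminescence gave cytotoxicity after 18 hours at 37 degrees C. The cells were HepG2 CAGA-GFP in 1% FBS DMEM, stimulated with 500 pg/mL TGF-beta after compound addition. %Activity was normalised to no-cell wells (complete cell-killing) and DMSO (no toxicity), and curves were fitted and classified.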
Starred values were filed as active, the others as inactive; i = inactive; ? = inconclusive; · = not tested or not shown; ! = not active in a repeat. Calls come from the whole dose curve; as a rule, active = well fitted curve in the direction sought with a large enough effect; inconclusive = small, poorly fitted or top-dose-only effect, or another doubt; inactive = no such curve, though single readings can be large; an effect the other way counts as inactive or inconclusive. Potency is the fitted concentration of half-maximal effect.

SMILES | KB-V1 MDR tox | ATXN2 expr inh | TGFb inhibitor | KB-3-1 tox | ATXN viability | HepG2 tox
COc1ccc(C(=O)/C=C/c2ccc(F)cc2)c(OC(=O)c2ccc([N+](=O)[O-])cc2)c1 | ? | 6% | ? | i | i | -89%
Cc1ccc(C(=O)CSC2=C(C#N)C(c3ccco3)C3=C(CCCC3=O)N2)cc1 (centres undefined) | 8.2µM* | 16% | 0% | ? | i | 3%
O=C(/C=C/c1ccc(Cl)cc1)Nc1nc(-c2cccs2)ns1 | · | · | -26% | · | · | -19%
CCN(CC)CCC(c1ccc(OC)cc1)c1c(OC)cc(OC)c2c(C)cc(=O)oc12 (centres undefined) | · | · | ? | · | · | 18µM*
Cc1ccc(NC(=O)CCCOc2ccccc2)cc1S(=O)(=O)N1CCOCC1 | i | -14% | -7% | i | i | -1%
CCN(CC)CCOc1ccc(/C(=C(/Cl)c2ccccc2)c2ccccc2)cc1 | ? | 25µM*! | ? | ? | · | 10µM*!
COc1ccc2c(c1)CC(C(=O)NCCc1ccc(S(N)(=O)=O)cc1)CO2 (centres undefined) | i | 5% | -6% | i | i | 0%
O=C(Nc1cccc(Br)c1)c1ccc(Cl)c(S(=O)(=O)N2CCOCC2)c1 | 4.6µM* | ? | ? | ? | i | -31%
COC(=O)c1cccnc1-n1c(=O)c2cccnc2n(Cc2cccc([N+](=O)[O-])c2)c1=O | i | · | 5% | i | i | -55%
O=C(CSc1cccc2cccnc12)N1CCCC1 | i | ? | ? | 7.3µM* | ? | 16µM*
Cc1ccc(NC(=S)N=Nc2c(O)[nH]c3ccccc23)cc1 | ? | ? | 4µM* | ? | ? | -39%
COc1cc(CNC(C)(C)CO)cc(Br)c1OCc1ccc(Cl)cc1Cl | 18µM* | -26% | ? | ? | i | -106%
CCc1ccccc1Nc1cc(C(=O)NCc2ccc(C)cc2)c2ccccc2n1 | i | -8% | -17% | i | i | -33%
Cc1cccc(CC(=O)Nc2ccc3nc(N4CCC(C)CC4)cc(C)c3c2)c1 | i | -27% | -2% | i | i | 1%
Cc1ccc(S(=O)(=O)c2c(N)n(CCN3CCOCC3)c3nc4ccccc4nc23)cc1C | i | -4% | 1% | i | i | 0%
Cc1ccccc1NC(=O)N1CCC(CN2CCCC2)CC1 | · | · | 0% | · | · | -2%
COc1ccc2nc3sc(C(=O)N4CCN(C)CC4)cc3cc2c1 | i | 8% | -4% | i | i | 8.9µM*
COc1ccc(CNCCC(c2ccc(F)cc2)c2ccc(OC(C)C)cc2)cc1OC (centres undefined) | ? | ? | ? | ? | ? | -105%
COc1ccc(CCn2cc3c(c2-c2ccccc2Br)c(=O)n(C)c(=O)n3C)cc1OC | i | -17% | ? | i | i | -28%
FC(F)Oc1ccc(-c2c[n+]3c(n2-c2ccccc2)CCCCC3)cc1 | i | · | 48% | ? | i | 86%
CC(C)/C=C1\CC/C(=C\c2ccc(N(C)C)cc2)C1=O | ? | 68% | -7% | i | i | 21%
CCOc1ccccc1C(=O)Nc1ccc2nc3c(c(Nc4ccc(OC)c(OC)c4)c2c1)CCCC3 | ? | · | ? | ? | · | 10µM*
CCOC(=O)c1sc2ncnc(NCC(c3cccs3)N(C)C)c2c1C (centres undefined) | 21µM* | 0% | -3% | i | i | 6%
C#CCSc1nc2sc3c(c2c(=O)n1-c1cccc(OC)c1)CCN(C(C)=O)C3 | i | -9% | 0% | i | i | -17%
Cc1nnc(SC(C)C(=O)NC2CCCCC2)s1 (centres undefined) | i | -8% | -7% | i | i | -11%
SMILES | KB-V1 MDR tox | ATXN2 expr inh | TGFb inhibitor | KB-3-1 tox | ATXN viability | HepG2 tox
O=C(NCc1ccccc1F)C1CCCN1C(=O)NC1CCCCC1 (centres undefined) | 21µM* | 3% | -10% | i | ? | -2%
CC1=C(C(=O)Nc2cc(C(=O)NCc3ccccc3)ccc2C)SCCO1 | 21µM* | · | -7% | i | i | -9%
CC(=O)c1cccc(NC(=O)CSc2n[nH]c(-c3ccncc3)n2)c1 | i | 5% | -20% | i | i | 1%
COc1ccc(CCC(=O)Nc2cc(Cl)ccc2OC)cc1 | 21µM* | -18% | -2% | i | i | -19%
Cc1cccc(C(=O)N[C@H](C(=O)Nc2nc3ccccc3[nH]2)C(C)C)c1 | ? | ? | ? | 5.2µM* | ? | -64%
CC(=O)Nc1ccc(S(=O)(=O)Nc2cccc(-c3nc4cc(C)ccc4o3)c2)cc1 | ? | · | -15% | 18µM* | i | -11%
CCSc1nc2c(c(=O)[nH]c(=O)n2C)n1CC(O)COc1ccccc1C (centres undefined) | 18µM* | -2% | ? | i | i | -12%
Cc1ccc(NC(=O)N2CC3CCCN3c3ccccc32)c(C)c1 (centres undefined) | i | · | ? | i | · | -24%
CCc1ccc(Nc2nc(N)nc(CSc3nc4ccccc4s3)n2)cc1 | i | -35% | ? | i | ? | 7.9µM*!
CCOc1ccccc1C1c2cc3c(cc2OC(C)(N2CCCC2)C1C)OCO3 (centres undefined) | i | 2% | -12% | i | i | 5%
NC(=O)C(OC(=O)CNC(=O)C1CCCCC1)c1ccccc1 (centres undefined) | i | · | 5% | ? | · | 14%
Cc1ccc(S(=O)(=O)N2CCCc3cc(NS(=O)(=O)c4ccccc4)ccc32)cc1 | i | 0% | 16µM* | i | · | 1%
COC(=O)c1ccc(-n2nnnc2SCC(=O)Nc2cc(OC)ccc2OC)cc1 | i | -2% | 1% | i | i | 8%
CCOc1ccc(S(=O)(=O)N2CCN=C2c2ccccc2)cc1 | 12µM* | -26% | -11% | ? | i | -17%
CCc1ccc(NC(=O)c2ccc(F)c(S(=O)(=O)NC3CCCCCC3)c2)cc1 | · | · | 11µM* | · | · | -17%
O=C(NNC(=O)c1ccc(Cl)c(Cl)c1)c1ccncc1 | i | 6% | -28% | i | i | 4.5µM*
COc1ccc(CCNC(=O)c2cc(-c3ccncc3)nc3c(Cl)cccc23)cc1OC | 23µM* | -4% | 4% | i | i | 7%
Cc1cc(C(=O)c2ccccc2)cc(C)c1O | i | -9% | 3% | i | ? | 8%
O=C1NC(=Nc2ccc(O)cc2)S/C1=C/c1ccco1 | 8.2µM* | 0% | -12% | ? | ? | -5%
Cc1cnc(-n2ncc(C(=O)NCCc3ccccn3)c2C)nc1-c1ccc(F)cc1 | · | · | · | · | i | ·
Cn1c(N2CCN(c3ccccn3)CC2)nc2c1c(=O)n(Cc1ccc(Cl)cc1)c(=O)n2C | ? | -30% | -7% | i | i | -20%

Screens: PubChem, National Center for Advancing Translational Sciences (NCATS)
